Among the data in ChEMBL document CHEMBL3988442, “University of Dundee, Small-Polar-MMV Screening Library” (2021) are Percent Effect values, retold here.

For some of these results: Potency and affinity values are given separately.

What all share (parameters): scale not given: direction of the effect not stated beside the values
For experiment [1], the target named is Protein translocase subunit SecA (Escherichia coli (strain K12)) (UniProt P10408). Nature of the experiment: Assay to Identify E. coli SecA ATPase Inhibitors. It is filed as functional. The conditions noted are these: 30 µM.
Sequence of Protein translocase subunit SecA (Escherichia coli (strain K12)) (P10408 whole entry): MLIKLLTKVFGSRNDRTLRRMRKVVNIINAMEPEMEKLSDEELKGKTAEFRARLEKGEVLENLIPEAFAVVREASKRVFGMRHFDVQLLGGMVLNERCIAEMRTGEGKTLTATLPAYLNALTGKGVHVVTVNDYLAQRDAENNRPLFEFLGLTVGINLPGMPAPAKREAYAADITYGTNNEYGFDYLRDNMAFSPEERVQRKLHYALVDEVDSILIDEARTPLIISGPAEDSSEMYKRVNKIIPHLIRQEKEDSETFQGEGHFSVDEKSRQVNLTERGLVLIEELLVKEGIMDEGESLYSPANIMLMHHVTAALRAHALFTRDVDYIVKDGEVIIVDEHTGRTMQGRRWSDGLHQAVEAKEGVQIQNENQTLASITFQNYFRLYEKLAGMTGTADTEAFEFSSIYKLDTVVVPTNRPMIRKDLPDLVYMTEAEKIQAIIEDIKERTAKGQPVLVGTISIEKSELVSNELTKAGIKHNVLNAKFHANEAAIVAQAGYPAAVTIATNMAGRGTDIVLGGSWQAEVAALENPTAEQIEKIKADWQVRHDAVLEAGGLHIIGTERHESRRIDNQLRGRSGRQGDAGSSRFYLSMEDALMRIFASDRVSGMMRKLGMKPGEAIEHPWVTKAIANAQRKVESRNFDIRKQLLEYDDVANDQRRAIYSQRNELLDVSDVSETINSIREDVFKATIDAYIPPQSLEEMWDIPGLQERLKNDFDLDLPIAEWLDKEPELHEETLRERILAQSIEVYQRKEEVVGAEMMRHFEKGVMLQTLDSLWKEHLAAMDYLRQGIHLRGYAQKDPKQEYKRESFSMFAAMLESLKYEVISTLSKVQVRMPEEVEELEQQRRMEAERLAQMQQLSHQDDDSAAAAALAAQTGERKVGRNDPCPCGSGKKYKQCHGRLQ
The target in experiment [2] is T1, Ubiquitin-activating enzyme e1, putative (Leishmania donovani (strain BPK282A1)) (UniProt E9BSI1).
T1 sequence (whole entry): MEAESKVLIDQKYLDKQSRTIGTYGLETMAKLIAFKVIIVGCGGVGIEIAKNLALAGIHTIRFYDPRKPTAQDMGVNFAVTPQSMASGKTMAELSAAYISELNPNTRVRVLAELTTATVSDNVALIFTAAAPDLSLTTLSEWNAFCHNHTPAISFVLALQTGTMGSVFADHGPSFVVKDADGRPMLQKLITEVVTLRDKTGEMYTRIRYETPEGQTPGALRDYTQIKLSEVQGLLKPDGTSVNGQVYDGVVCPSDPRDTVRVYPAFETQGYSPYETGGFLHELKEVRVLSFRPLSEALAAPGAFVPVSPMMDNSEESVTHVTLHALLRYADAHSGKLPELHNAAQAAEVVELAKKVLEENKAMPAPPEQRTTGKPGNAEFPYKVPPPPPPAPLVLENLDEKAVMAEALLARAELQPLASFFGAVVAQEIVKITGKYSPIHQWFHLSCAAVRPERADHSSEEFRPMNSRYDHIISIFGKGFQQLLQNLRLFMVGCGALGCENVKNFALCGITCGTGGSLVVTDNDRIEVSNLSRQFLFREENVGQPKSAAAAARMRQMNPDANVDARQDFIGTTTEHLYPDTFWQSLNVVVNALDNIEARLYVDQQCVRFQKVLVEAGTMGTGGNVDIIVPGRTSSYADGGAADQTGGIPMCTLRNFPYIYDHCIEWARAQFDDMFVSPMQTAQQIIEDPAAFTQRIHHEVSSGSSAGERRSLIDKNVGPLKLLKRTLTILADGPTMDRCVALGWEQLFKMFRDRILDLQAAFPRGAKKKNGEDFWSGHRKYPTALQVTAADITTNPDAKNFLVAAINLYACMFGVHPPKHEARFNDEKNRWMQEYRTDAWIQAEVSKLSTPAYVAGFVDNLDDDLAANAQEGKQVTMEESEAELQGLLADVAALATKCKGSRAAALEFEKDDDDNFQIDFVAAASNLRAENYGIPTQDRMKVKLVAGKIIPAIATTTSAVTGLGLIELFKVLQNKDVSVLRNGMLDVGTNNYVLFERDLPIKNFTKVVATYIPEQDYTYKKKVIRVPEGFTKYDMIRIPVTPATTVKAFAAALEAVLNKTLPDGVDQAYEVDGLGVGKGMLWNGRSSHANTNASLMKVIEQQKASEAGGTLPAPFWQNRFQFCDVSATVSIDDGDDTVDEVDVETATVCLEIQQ
Nature of the experiment: Leishmania donovani Ubiquitin Activating Enzyme (LdE1). To be noted: 30 µM. It is filed as functional.

Experiment [3] has as its target Sialic acid-binding Ig-like lectin 9 (Homo sapiens) (UniProt Q9Y336). Nature of the experiment: Hs-Siglec9 ALPHAscreen SOP 20170721. The conditions noted are these: 10 µM. In general terms: Bead proximity is the source of the signal in Alpha formats.
A further experiment has as its system Trypanosoma cruzi. The experiment in a line: Trypanosoma cruzi phosphomannomutase and mannose-1-phosphate guanylyltransferase assay. In kind it is functional. The conditions noted are these: 10 µM.
The target in experiment [4] is T2, Arginase-2, mitochondrial (Homo sapiens) (UniProt P78540).
T2 sequence (whole entry): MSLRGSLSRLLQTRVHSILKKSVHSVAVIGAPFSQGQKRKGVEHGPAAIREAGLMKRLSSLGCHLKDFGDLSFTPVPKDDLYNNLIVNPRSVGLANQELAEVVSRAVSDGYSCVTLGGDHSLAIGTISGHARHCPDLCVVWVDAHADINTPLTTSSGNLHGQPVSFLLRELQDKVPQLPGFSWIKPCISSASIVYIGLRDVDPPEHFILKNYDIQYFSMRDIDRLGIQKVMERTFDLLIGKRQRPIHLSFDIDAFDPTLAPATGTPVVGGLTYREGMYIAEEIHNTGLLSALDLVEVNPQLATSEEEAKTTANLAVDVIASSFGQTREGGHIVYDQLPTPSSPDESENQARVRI
The experiment in a line: in vitro enzyme assay to detect the production of urea directly proportional to the activity of Arginase II. Note: in the data most compounds retested in dose-response had high values. It is filed as functional. The conditions noted are these: 33.3 µM.

Experiment [5] concerns the target T3, Proteasome subunit beta (Trypanosoma cruzi) (UniProt O96673).
T3 sequence (whole entry): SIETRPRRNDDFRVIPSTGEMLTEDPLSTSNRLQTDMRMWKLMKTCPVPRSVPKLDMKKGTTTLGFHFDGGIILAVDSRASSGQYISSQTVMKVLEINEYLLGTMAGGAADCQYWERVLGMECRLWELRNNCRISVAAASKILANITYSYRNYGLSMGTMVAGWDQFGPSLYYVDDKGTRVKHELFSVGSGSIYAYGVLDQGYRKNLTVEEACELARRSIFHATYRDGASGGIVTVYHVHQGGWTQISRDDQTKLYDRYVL
Nature of the experiment: Trypanosoma cruzi proteasome chymotrypsin-like activity (TcProtChymo) assay. Note: in the data most compounds retested in dose-response had high values. In kind it is functional. The conditions noted are these: 9.37 µM.

The next experiment is filed under the species Homo sapiens. Nature of the experiment: To identify inhibition of the IFN signalling (Jak-Stat) pathway via expression of an eGFP reporter gene under the control of an IFN-stimulated response element (ISRE) containing MxA promoter. In kind it is functional. To be noted: 30 µM. Background: In a reporter assay the amount or activity of a reporter protein is the signal.

In experiment [6] the target is T4, Tyrosyl-tRNA synthetase, putative (Trypanosoma cruzi (strain CL Brener)) (UniProt Q4DSP6).
T4 sequence (whole entry): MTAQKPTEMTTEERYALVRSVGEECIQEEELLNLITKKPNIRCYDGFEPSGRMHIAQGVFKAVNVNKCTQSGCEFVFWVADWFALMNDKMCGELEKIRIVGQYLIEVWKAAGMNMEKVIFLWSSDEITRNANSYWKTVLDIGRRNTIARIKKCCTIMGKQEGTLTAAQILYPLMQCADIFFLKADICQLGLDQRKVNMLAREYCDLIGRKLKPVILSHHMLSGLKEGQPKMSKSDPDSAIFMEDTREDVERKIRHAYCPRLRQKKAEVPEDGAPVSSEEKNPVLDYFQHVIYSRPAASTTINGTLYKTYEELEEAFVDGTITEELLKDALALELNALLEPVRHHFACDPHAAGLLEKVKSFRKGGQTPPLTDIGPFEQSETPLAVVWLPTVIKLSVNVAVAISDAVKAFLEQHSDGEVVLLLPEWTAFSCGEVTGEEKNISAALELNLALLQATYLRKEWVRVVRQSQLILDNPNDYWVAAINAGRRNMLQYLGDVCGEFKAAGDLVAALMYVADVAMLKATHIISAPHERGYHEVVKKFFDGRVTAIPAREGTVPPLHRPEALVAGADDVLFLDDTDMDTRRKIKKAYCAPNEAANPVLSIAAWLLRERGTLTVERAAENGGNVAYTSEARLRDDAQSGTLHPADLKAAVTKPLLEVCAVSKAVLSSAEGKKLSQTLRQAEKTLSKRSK
The experiment in a line: Trypanosoma cruzi tyrosyl tRNA synthetase (TcYRS) _High Tyrosine SOP. Note: in the data most compounds retested in dose-response had high values. In kind it is functional. The conditions noted are these: 30 µM.

Experiment [7] has as its target T4, Tyrosyl-tRNA synthetase, putative (Trypanosoma cruzi (strain CL Brener)). The experiment in a line: Trypanosoma cruzi tyrosyl tRNA synthetase (TcYRS) SOP. In kind it is functional. The conditions noted are these: 30 µM.
Experiment [8] concerns the target Chromo domain-containing protein 1 (Saccharomyces cerevisiae (strain ATCC 204508 / S288c) (Baker's yeast)) (UniProt P32657). Nature of the experiment: ScCHD-1 Enzyme Inhibition Assay. Note: in the data most compounds retested in dose-response had high values. It is filed as functional. To be noted: 30 µM.

Sequence of Chromo domain-containing protein 1 (Saccharomyces cerevisiae (strain ATCC 204508 / S288c) (Baker's yeast)) (P32657 whole entry, the tested form may be a part): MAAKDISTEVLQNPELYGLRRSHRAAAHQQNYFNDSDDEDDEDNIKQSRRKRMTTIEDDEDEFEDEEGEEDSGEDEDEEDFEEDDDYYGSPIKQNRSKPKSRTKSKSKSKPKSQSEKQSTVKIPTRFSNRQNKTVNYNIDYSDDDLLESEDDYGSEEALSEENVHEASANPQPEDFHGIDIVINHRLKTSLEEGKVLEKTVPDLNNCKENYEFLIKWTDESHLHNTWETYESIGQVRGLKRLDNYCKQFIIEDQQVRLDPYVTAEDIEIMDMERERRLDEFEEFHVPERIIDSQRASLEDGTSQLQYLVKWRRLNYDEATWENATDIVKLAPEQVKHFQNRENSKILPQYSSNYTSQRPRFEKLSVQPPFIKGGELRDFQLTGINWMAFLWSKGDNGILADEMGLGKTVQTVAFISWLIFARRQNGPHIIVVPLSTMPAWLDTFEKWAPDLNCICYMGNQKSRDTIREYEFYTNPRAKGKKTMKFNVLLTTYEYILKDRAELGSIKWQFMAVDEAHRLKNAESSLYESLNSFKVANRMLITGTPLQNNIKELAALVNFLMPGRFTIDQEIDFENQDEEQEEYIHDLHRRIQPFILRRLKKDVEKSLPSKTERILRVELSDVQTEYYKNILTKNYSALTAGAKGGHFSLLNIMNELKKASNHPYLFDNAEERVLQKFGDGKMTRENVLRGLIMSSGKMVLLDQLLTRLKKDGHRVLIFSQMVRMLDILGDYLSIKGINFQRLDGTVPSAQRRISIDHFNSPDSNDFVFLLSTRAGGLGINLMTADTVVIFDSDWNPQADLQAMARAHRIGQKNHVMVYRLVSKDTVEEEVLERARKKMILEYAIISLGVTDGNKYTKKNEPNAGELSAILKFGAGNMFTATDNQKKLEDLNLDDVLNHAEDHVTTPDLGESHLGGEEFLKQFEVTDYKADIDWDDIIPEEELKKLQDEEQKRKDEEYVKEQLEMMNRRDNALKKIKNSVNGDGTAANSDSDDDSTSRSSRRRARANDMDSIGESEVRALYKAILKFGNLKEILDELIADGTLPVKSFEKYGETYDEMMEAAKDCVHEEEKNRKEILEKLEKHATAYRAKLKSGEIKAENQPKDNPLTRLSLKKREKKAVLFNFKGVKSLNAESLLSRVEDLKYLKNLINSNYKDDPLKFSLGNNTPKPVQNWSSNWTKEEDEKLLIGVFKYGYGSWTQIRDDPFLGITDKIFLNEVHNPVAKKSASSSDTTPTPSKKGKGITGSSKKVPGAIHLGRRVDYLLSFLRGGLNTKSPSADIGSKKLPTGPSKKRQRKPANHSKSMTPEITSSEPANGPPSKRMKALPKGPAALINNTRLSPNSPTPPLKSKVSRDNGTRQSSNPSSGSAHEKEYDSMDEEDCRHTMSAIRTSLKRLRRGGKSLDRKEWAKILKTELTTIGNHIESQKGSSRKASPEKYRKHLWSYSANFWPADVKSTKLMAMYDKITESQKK
Sequence of Sialic acid-binding Ig-like lectin 9 (Homo sapiens) (Q9Y336 whole entry): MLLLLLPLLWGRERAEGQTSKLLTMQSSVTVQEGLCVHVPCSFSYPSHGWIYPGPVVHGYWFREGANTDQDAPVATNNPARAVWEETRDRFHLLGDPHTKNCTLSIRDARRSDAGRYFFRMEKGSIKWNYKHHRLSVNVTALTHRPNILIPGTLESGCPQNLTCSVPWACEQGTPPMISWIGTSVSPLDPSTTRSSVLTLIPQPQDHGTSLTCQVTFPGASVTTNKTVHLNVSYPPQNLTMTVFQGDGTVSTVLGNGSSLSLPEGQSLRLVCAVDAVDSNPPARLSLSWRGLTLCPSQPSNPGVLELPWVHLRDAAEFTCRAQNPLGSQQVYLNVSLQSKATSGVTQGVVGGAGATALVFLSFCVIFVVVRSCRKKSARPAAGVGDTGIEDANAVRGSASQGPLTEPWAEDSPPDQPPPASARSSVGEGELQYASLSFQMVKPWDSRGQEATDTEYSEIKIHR

Consider `CCCc1c(C(=O)NC2CCCC2)nnn1-c1ccc(OC)cc1`, for which the Percent Effect in experiment [1] is 107%; in experiment [2], 17.3%; in experiment [3], -6.12%; in the experiment on Trypanosoma cruzi, 0%; in [4] it was 6.2%; in [5], 8.37%. In addition, the Percent Effect is 27% in the experiment listed under Homo sapiens, -1.06% in experiment [6], 7.5% in experiment [7] and -16.8% in [8].
Take `Cc1cccc(CN2CCC3(CCN(Cc4ccccn4)C3)C2=O)c1` (stereo not given): the Percent Effect in experiment [1] was -10.9%; in experiment [2] it was 6.49%; in experiment [3], 0.239%; in the experiment on Trypanosoma cruzi, -2.81%; in experiment [4], 3.65%; in experiment [5], 6.95%. In addition, the Percent Effect is 19% in the experiment listed under Homo sapiens, -0.966% in experiment [6], 0% in [7] and -12.5% in experiment [8].
`COCCOc1cccc(C(=O)N2CCCC(n3ccnc3C)C2)c1` (stereo not given): the Percent Effect is -2.56% in experiment [1]; 13% in experiment [2]; 8.18% in [3]; 4.85% with Trypanosoma cruzi; -2.25% in experiment [4]; 0.877% in [5]. The Percent Effect in the experiment filed under Homo sapiens was 1.8%; in [6], 0%; in [7] it was 18.8%; in experiment [8], -12.3%.
`O=C1NC2(CCN(Cc3nccs3)CC2)CC1c1ccncc1` (stereo not given): the Percent Effect in [1] is -7.46%; in experiment [2], 9.09%; in experiment [3], 9.45%; in the experiment on Trypanosoma cruzi, 6.13%; in experiment [4], -6.07%; in experiment [5], 6.8%. Further, the Percent Effect is -18.5% in the experiment filed under Homo sapiens, 3.68% in experiment [6], 10.3% in [7] and 0.471% in experiment [8].
With `CCn1ncc(NC(=O)c2cc(C3CC3)nc3c2c(C)nn3C)c1C`, the Percent Effect in experiment [1] is -5.7%; in [2], 20%; in [3], -4.48%; in the experiment on Trypanosoma cruzi it was 3.75%; in [4], -2.21%; in experiment [5], 22%. The Percent Effect in the experiment filed under Homo sapiens was 14.6%; in experiment [6] it was 2.12%; in experiment [7], 15%; in experiment [8], -28.1%.
Take `Cn1cc(CN2CCCN(C(=O)c3cn4ccccc4n3)CC2)cn1`: the Percent Effect in experiment [1] is -2.59%; in experiment [2] it was 25.6%; in experiment [3], -16.8%; in the experiment on Trypanosoma cruzi, 4.04%; in [4], -0.41%; in [5], 20.1%. The Percent Effect in the experiment filed under Homo sapiens was 13.6%; in experiment [6] it was 3.35%; in experiment [7], 22.9%; in experiment [8], 15.2%.
For the compound `COc1ncc(C2(O)CCN(Cc3c(F)cccc3F)CC2)c(OC)n1`, the Percent Effect in experiment [1] is -3.32%; in [2], 9.33%; in [3] it was -4.97%; with Trypanosoma cruzi, 1.97%; in experiment [4], -4.87%; in experiment [5], 13.3%. Further, the Percent Effect in the experiment listed under Homo sapiens is 15.3%; in experiment [6], 2.12%; in [7] it was 0%; in experiment [8], -21.1%.
Take `Cc1cc(C(=O)NCCn2nc3ccccn3c2=O)[nH]n1`: the Percent Effect in experiment [1] is 0.567%; in experiment [2], 12.8%; in experiment [3], -9.12%; with Trypanosoma cruzi, -3.1%; in experiment [4], 0%; in experiment [5], 16.8%. Moreover, the Percent Effect in the experiment listed under Homo sapiens was 8.57%; in experiment [6] it was 1.44%; in [7], 18.1%; in [8], -7.79%.
`Cn1ncc(NCc2cccc(COC(C)(C)C)c2)c(Cl)c1=O`: the Percent Effect in experiment [1] was -2.67%; in [2], 8%; in experiment [3], 4.11%; in the experiment on Trypanosoma cruzi, 1.81%; in experiment [4], 5.32%; in [5], 3.31%. Moreover, the Percent Effect in the experiment filed under Homo sapiens was 49.3%; in experiment [6], 2.63%; in experiment [7], 10.3%; in experiment [8] it was -8.54%.
Turning to `O=C(c1ccco1)N1CCC2(CC1)C(=O)NCCN2CC1CC1`, the Percent Effect in experiment [1] was -7.74%; in experiment [2], 1.3%; in experiment [3], -3.06%; with Trypanosoma cruzi, -8.08%; in [4] it was -4.05%; in experiment [5], 15.1%. The Percent Effect in the experiment listed under Homo sapiens is 8.56%; in [6], 1.58%; in experiment [7], -2.56%; in [8], -1.19%.
Turning to `Cc1[nH]ccc1C(=O)N1CCCC(c2nccn2Cc2cscn2)C1` (stereo not given), the Percent Effect in experiment [1] was -7.46%; in experiment [2], -5.41%; in experiment [3], 27.9%; in the experiment on Trypanosoma cruzi it was 9.99%; in experiment [4], 57%; in [5] it was 15.2%. The Percent Effect in the experiment listed under Homo sapiens is 8.11%; in experiment [6], 7.98%; in [7] it was 17.1%; in experiment [8], -3.33%.
Regarding `CC(Nc1cccc(CN2CCOC2=O)c1)C(=O)Nc1ccccc1F` (stereo not given), the Percent Effect in experiment [1] was -0.263%; in experiment [2] it was 7.69%; in experiment [3], 0.909%; with Trypanosoma cruzi, -1.41%; in experiment [4], 4.51%; in experiment [5], 3.5%. The Percent Effect is 29.9% in the experiment listed under Homo sapiens, 2.39% in [6], 8.43% in experiment [7] and -5.9% in [8].
As to `CCC1c2ccsc2CCN1C(=O)NCCNc1ncccn1` (stereo not given), the Percent Effect in [1] is 0.216%; in experiment [2], 15.4%; in experiment [3], -5.88%; in the experiment on Trypanosoma cruzi, 6.29%; in [4] it was 6.15%; in [5], 9.3%. For the same compound, the Percent Effect was 10% in the experiment filed under Homo sapiens, 6.22% in [6], 22.9% in experiment [7] and -7.01% in [8].
